Active and inactive are the calls of the source. Unless noted, the rule behind the calls is not given here.
Experiments:
[1] = A549 cell viability effects, profiling panel, calcein-AM fluorescence, 48 h, basal (AID 1162); conditions: higher = more signal; note: test concentration not given here
[2] = adipocyte viability effects, profiling panel, cell-based, 3T3-L1 adipocytes, calcein-AM fluorescence, 48 h, basal (AID 1163); conditions: 3T3-L1 adipocytes viability, higher = more signal; note: test concentration not given here
[3] = HepG2 cell viability effects, profiling panel, calcein-AM fluorescence, 48 h, basal (AID 1164); conditions: higher = more signal; note: test concentration not given here
[4] = MM1S cell viability effects, profiling panel, calcein-AM fluorescence, 48 h, basal (AID 1165); conditions: higher = more signal;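 note: viability of MM1S multiple myeloma cells under basal unstimulated conditions; test concentration not given here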
[5] = basal RPMI8226 viability, no added stimulus, profiling panel, cell-based, calcein-AM fluorescence, 48 h, PK04 Diversity Set (AID 1166); conditions: RPMI8226 myeloma viability, higher = more signal;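 note: cells grown under basal conditions without added stimulus; test concentration not given here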
[6] = basal HepG2 mitochondrial membrane potential changes, profiling panel, cell-based, JC-1 fluorescence, 24 h, 100 nL compound (AID 1167); conditions: higher = more signal; note: test concentration not given here
[7] = basal 3T3-L1 adipocyte mitochondrial potential changes, profiling panel, cell-based, JC-1 fluorescence, 3T3-L1 adipocytes, 24 h, 100 nL compound (AID 1168); conditions: JC-1 mitochondrial fluorescence, higher = more signal, called active from +8 up or from −8 down; note: test concentration not given here
[8] = basal RPMI8226 mitochondrial membrane potential changes, profiling panel, cell-based, JC-1 fluorescence, 24 h, 100 nL compound (AID 1169); conditions: RPMI8226 myeloma, JC-1 mitochondrial potential fluorescence, higher = more signal; note: test concentration not given here
[9] = basal MM1S mitochondrial membrane potential changes, profiling panel, cell-based, JC-1 fluorescence, 24 h, 100 nL compound (AID 1170); conditions: higher = more signal; note: test concentration not given here
[10] = A549 lung cancer cell viability effects, profiling panel, resazurin fluorescence, 24 h, PK04 Diversity Set (AID 1171); conditions: higher = more signal, called active from +8 up or from −8 down; note: test concentration not given here
[11] = HepG2 liver cancer cell viability effects, profiling panel, resazurin fluorescence, 24 h, PK04 Diversity Set (AID 1172); conditions: higher = more signal; note: test concentration not given here
[12] = basal S. cerevisiae growth modulation, no modifier, primary screen, OD600, strain BY4716, 24 h, basal condition (AID 1173); conditions: OD600, 24 h, higher = more signal, called active from +8 up or from −8 down
[13] = MM1S myeloma cell viability, profiling panel, resazurin fluorescence, basal, 24 h, PK04 Diversity Set (AID 1174); conditions: higher = more signal, called active from +8 up or from −8 down;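 note: MM1S multiple myeloma cell line; test concentration not given here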
[14] = biological target: Dihydroorotate dehydrogenase (quinone), mitochondrial (Plasmodium falciparum (isolate 3D7)) (UniProt Q08210); assay: PfDHODH enzyme inhibitors, primary screen, biochemical, C-terminal His tag, absorbance 600 nm (AID 1175); conditions: DCIP absorbance 600 nm, higher = more signal, called active from +8 up or from −8 down;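 note: recombinant parasite enzyme with a five histidine tag at its C terminus; test concentration not given here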
Chain of Dihydroorotate dehydrogenase (quinone), mitochondrial (Plasmodium falciparum (isolate 3D7)) (Q08210 whole entry, looked up): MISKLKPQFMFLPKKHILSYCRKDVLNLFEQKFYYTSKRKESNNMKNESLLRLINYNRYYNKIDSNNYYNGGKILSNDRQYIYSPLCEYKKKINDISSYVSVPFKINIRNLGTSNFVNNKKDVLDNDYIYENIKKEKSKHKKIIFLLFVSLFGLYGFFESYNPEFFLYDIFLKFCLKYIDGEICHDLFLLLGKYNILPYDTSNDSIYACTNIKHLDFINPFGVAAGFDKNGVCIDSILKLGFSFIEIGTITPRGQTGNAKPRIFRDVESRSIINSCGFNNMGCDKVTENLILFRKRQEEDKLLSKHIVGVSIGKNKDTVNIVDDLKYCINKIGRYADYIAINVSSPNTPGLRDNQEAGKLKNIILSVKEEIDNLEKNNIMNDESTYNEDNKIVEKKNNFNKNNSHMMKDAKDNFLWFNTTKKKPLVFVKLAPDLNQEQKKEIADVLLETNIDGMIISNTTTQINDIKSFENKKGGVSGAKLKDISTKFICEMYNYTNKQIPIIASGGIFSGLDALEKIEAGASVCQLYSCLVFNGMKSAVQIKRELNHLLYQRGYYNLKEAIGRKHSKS

[15] = P. aeruginosa biofilm formation inhibitors, primary screen, strain PAO1, LB-PBS medium, absorbance 600 nm (AID 1176); note: test concentration not given here; conditions: P. aeruginosa PAO1 growth/biofilm, A600, 12 h; higher = more signal
[16] = S. cerevisiae RM11-1a growth modifiers, primary screen, strain RM11-1a, OD600, basal, 24 h (AID 1177); conditions: OD600, 24 h, higher = more signal, called active from +8 up or from −8 down;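 note: cultures grown under basal conditions with no added stressor; test concentration not given here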
[17] = E. coli acrAB mutant growth effects, primary screen, E. coli filamentation inducers, strain DRC39, OD650, 24 h (AID 1178); conditions: higher = more signal, called active from +8 up or from −8 down;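 note: growth measured as culture turbidity by optical density at 650 nm; test concentration not given here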
[18] = E. coli acrAB mutant growth effects, primary screen, E. coli filamentation inducers, strain DRC39, OD650, 48 h (AID 1179);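 note: screen aims at cell division blockers that make cells filament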; conditions: E. coli DRC39 delta-acrAB growth, higher = more signal, called active from +8 up or from −8 down
[19] = RPMI8226 myeloma cell viability, profiling panel, resazurin fluorescence, basal, 24 h, PK04 Diversity Set (AID 1180); conditions: higher = more signal;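 note: RPMI8826 multiple myeloma cell line at 5000 cells per well; test concentration not given here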
[20] = biological target: E3 ubiquitin-protein ligase XIAP (Homo sapiens) (UniProt P98170); assay: XIAP binders, primary screen, biophysical, small-molecule microarray, fluorescence 635 nm (AID 1181); conditions: small-molecule microarray binding, higher = more signal;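 note: score merges 667 nm emission and signal to noise over triplicate slides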
Chain of E3 ubiquitin-protein ligase XIAP (Homo sapiens) (P98170 whole entry, looked up): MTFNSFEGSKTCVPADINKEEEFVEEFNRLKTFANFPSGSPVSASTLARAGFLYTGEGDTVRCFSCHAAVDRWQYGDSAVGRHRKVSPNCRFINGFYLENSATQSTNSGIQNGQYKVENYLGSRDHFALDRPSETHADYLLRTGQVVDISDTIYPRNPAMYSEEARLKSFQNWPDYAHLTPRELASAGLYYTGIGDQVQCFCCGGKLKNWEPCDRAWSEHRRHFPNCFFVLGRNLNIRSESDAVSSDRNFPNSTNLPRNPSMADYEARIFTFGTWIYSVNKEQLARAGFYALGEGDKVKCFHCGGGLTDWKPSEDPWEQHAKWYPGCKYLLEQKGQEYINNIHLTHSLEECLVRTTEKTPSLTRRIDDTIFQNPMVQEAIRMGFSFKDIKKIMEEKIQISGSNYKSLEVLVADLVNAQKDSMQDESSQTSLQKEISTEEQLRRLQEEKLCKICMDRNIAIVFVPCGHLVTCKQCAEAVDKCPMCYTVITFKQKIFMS

SMILES | z-score [1] | z-score [2] | z-score [3] | z-score [4] | z-score [5] | z-score [6] | z-score [7] | z-score [8] | z-score [9] | z-score [10] | z-score [11] | z-score [12] | z-score [13] | composite z-score [14] | z-score [15] | z-score [16] | z-score [17] | z-score [18] | z-score [19] | composite z-score [20]
C#CCCCON=C1C[C@@H](O)[C@@H](O)[C@@H]2[C@@H]3C(=O)N(C(C)(C)C)C(=O)[C@@H]3CC[C@H]12 | 0.053 | -0.304 | 0.673 | 0.505 | -0.413 | -0.161 | -0.505 (inactive) | 0.386 | -0.708 | -0.496 (inactive) | -0.375 | 0.522 (inactive) | -0.0486 (inactive) | -0.396 (inactive) | -0.143 (inactive) | -0.311 (inactive) | 0.329 (inactive) | 0.221 (inactive) | -0.0553 | -0.0849
CCOC(=O)NN=C1C[C@@H](O)[C@@H](O)[C@@H]2[C@@H]3C(=O)N(Cc4ccc5c(c4)OCO5)C(=O)[C@@H]3CC[C@H]12 | -0.257 | -0.132 | 0.473 | 0.457 | -0.0903 | -0.268 | -0.754 (inactive) | 0.386 | -1.34 | -0.027 (inactive) | 0.514 | 0.923 (inactive) | -0.343 (inactive) | 0.005 (inactive) | -0.981 (inactive) | 0.169 (inactive) | 0.298 (inactive) | 0.19 (inactive) | 0.3 | -0.0294
CO[C@H]1COC(=O)[C@@H](Cc2ccccc2)NC(=O)[C@@H](C)COC(=O)CCC[C@@H]1C | 0.704 | 0.0955 | 0.577 | -0.267 | -0.283 | -0.212 | 0.00303 (inactive) | -0.161 | -1.23 | 0.6 (inactive) | 0.464 | -0.916 (inactive) | 1.18 (inactive) | -1.7 (inactive) | -1.24 (inactive) | -0.726 (inactive) | 0.285 (inactive) | 1.39 (inactive) | 0.759 | -0.0918
O=C1[C@H]2[C@H]3[C@H](O)[C@H](O)CC(=NOCc4ccccc4)[C@@H]3CC[C@H]2C(=O)N1C[C@@H]1CCCO1 | -0.0287 | -0.444 | -0.581 | 0.229 | -0.812 | -1.01 | 0.577 (inactive) | -0.944 | -0.28 | 0.232 (inactive) | 0.0577 | -0.321 (inactive) | 0.161 (inactive) | -0.0256 (inactive) | 0.611 (inactive) | -0.447 (inactive) | -0.242 (inactive) | 0.403 (inactive) | 0.278 | -0.211
COC(=O)NCC=Cc1nc(CCCO)co1 | 0.206 | -0.683 | 0.392 | 0.225 | 0.0204 | -0.64 | 0.331 (inactive) | -0.0369 | -0.606 | -0.238 (inactive) | -0.0091 | 0.41 (inactive) | -0.295 (inactive) | -0.706 (inactive) | -0.245 (inactive) | 0.414 (inactive) | 0.107 (inactive) | 0.438 (inactive) | -0.626 | -0.117
COC(=O)[C@H](C)NC(=O)CCC1CC(OC(=O)NCc2ccc3c(c2)OCO3)CC2(CCCC(COC(=O)NCC3CCCCC3)O2)O1 (stereo not given in full) | -0.374 | -0.335 | -0.653 | -3.22 | -0.103 | -0.283 | -0.183 (inactive) | 0.34 | -0.0549 | 0.619 (inactive) | 0.635 | 0.415 (inactive) | 0.138 (inactive) | 0.981 (inactive) | -0.388 (inactive) | 1.13 (inactive) | 0.49 (inactive) | 0.139 (inactive) | -0.119 | 0.104
O=C1CCCC=C1C(O)CCOC(c1ccccc1)(c1ccccc1)c1ccccc1 (stereo not given) | -0.893 | -0.268 | -0.26 | -3.43 | -3.62 | -2.77 | -0.115 (inactive) | -0.879 | -0.0919 | 0.418 (inactive) | 0.0714 | -0.529 (inactive) | 0.0795 (inactive) | 0.466 (inactive) | 0.368 (inactive) | 1.25 (inactive) | 0.0368 (inactive) | -0.356 (inactive) | -0.193 | 0.412
Cc1ccc(S(=O)(=O)N[C@H]2COC(=O)CC=C[C@H](C)[C@@H](NS(=O)(=O)c3ccc(C)cc3)COC(=O)CC=C[C@@H]2C)cc1 | -0.315 | 0.352 | -0.521 | 0.248 | -0.11 | 0.477 | -0.0603 (inactive) | 0.822 | 0.507 | 0.694 (inactive) | -0.0933 | 1.32 (inactive) | 0.418 (inactive) | -0.069 (inactive) | -0.585 (inactive) | 1.34 (inactive) | 0.455 (inactive) | 0.614 (inactive) | 0.0846 | -0.146

— PubChem BioAssay
